Screens as filed in PubChem BioAssay.
PLK1 PBD inh: inhibitors of human PLK1 polo-box domain binding; Potency, µM, inactives show max response, negative = inhibition, actives largely listed as inhibitors; hit rate 2.8% among 360,000; Plk1 PBD binding of FITC phosphopeptide, fluorescence polarization; AID 720504; P53350; further: series mostly up to about 57 µM; on the % scale 0 is the no-effect control and ±100 the full control effect; nearly all actives have a fitted effect of over 65% in size
G9a block: inhibitors of human histone lysine methyltransferase G9a | hit rate 8.8% among 350,000 | AID 504332 | Potency, µM (titrated, usually from 102 µM), for the others: top-dose activity, negative = inhibition, most hits filed as inhibitors | Q96KQ7 | G9a H3K9 monomethylation, AlphaScreen, 2 h; further: on the % scale 0 is the no-effect control and ±100 the full control effect; nearly all actives have a fitted effect of over 75% in size
Target sequence (Q96KQ7 913-1193 limits assumed): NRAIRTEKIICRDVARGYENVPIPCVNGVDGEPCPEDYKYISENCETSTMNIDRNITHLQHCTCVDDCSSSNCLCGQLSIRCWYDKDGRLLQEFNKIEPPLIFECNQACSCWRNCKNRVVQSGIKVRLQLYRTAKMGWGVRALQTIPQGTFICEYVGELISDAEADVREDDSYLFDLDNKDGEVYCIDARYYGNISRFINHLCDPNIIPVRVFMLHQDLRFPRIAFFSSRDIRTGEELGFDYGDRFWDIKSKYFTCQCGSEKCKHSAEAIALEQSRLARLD
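AlphaScreen detection with an anti-monomethyl H3K9 antibody quantified product after a 2 h room-temperature reaction containing 500 nM biotinylated H3K9 peptide, 20 µM SAM and 20 nM enzyme, which had been preincubated 15 min with compound.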
Sfp PPTase inh: Sfp phosphopantetheinyl transferase inhibition; AID 1490; Potency, µM, for the others: largest response in the series, negative = inhibition, hits mostly inhibitors; Biochemical Sfp PPTase activity, qHTS; hit rate 3.5% among 310,000;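 further: the enzyme is Sfp with the accession as filed and its product quenches rhodamine fluorescence; 0% = enzyme reaction without inhibitor and -100% = no enzyme wells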
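Fluorescence-quenching assay: 15 nM Sfp-PPTase preincubated 15 min at room temperature with compound, then 5 uM rhodamine-CoA and 12.5 uM BHQ-2-labelled YbbR peptide added. Fluorescence (ex 525/em 598 nm) read at start and after 30 min; difference gives rate.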
HP1b binding inh: blocks HP1-beta chromodomain binding to methylated histone tails. P83916. AlphaScreen HP1-beta / biotin-H3K9me3 peptide binding. Potency, µM (doses to about 114 µM), without a hit: top-dose activity change, negative = inhibition, usual class: inhibitors. hit rate 0.56% among 390,000. AID 540317; further: nearly all actives have a fitted effect of over 70% in size
Target sequence (P83916 whole entry, looked up): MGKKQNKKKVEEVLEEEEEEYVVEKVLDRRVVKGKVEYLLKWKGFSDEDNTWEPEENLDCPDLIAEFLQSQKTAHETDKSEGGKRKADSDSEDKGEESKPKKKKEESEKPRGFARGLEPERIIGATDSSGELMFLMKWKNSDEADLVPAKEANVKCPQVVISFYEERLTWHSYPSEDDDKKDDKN
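Compound inhibition of the preformed complex between 50 nM HP1-beta and 50 nM biotinylated H3K9me3 peptide was read by AlphaScreen. Buffer was PBS pH 7.4 with 0.01% Tween-20. Incubations ran 30 min at room temperature, with 10 ug/mL donor/acceptor beads.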
BAZ2B block: BAZ2B (human) inhibition; Potency, µM (series often up to 114 µM), without a hit: top-dose activity change, negative = inhibition, most hits filed as inhibitors; AlphaScreen BAZ2B-H3K14Ac peptide displacement; hit rate 4.4% among 360,000; Q9UIF8; further: on the % scale 0 is the no-effect control and ±100 the full control effect; nearly all actives have a fitted effect of over 60% in size
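Inhibition is scored as reduced AlphaScreen emission. The BAZ2B/b-H3(5-23)K14Ac complex (50 nM each) in PBS pH 7.4, 0.01% Tween-20 meets compound (up to 110 uM) for 30 min at RT before bead addition.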
JMJD2A Tudor: blocks the human JMJD2A Tudor domain | hit rate 4.4% among 390,000 | Potency, µM (highest dose often 114 µM), inactives show at the top dose activity change, negative = inhibition, hits mostly inhibitors | O75164 | AID 504339 | AlphaScreen JMJD2A-Tudor / H3K4me3 peptide binding; further: on the % scale 0 is the no-effect control and ±100 the full control effect; nearly all actives have a fitted effect of over 50% in size
The depositor's hits bear a star; ? = inconclusive; . = not tested or not shown; [ ] = remark or other dose. Most compounds without a hit are left out; they make up all but 12% or so of the library. The call rests on the fitted dose curve; in most records, active means well fitted curve in the direction sought with a large enough effect; inconclusive means small, poorly fitted or top-dose-only effect, or another doubt; inactive means no such curve, though single readings can be large; an effect the other way counts as inactive or inconclusive. Potency means the concentration at half of the fitted maximal effect.

SMILES | PLK1 PBD inh | G9a block | Sfp PPTase inh | HP1b binding inh | BAZ2B block | JMJD2A Tudor
Cc1ccc(S(=O)(=O)N2[C@@H](c3ccc(C(C)(C)C)cc3)C(C(=O)O)=CC[C@H]2c2ccc(Cl)cc2)cc1 | 21.2µM* | . | . | 55.7% | . | -24.0%
CCCCn1c(CN2CCN(c3cccc(Cl)c3)CC2)nc2c1c(=O)n(C)c(=O)n2C | -6.1% | -35.4%[59 µM] | -24.1% | 16.0% | ? | -35.1%
Cc1c(CNC2CCC(C)CC2)c(C(=O)O)c(C)n1Cc1ccc(Cl)cc1 (stereo unspecified) | . | 2.5%[59 µM] | . | 9.2% | ? | -20.1%
O=S(=O)(Nc1c(O)ccc2ccccc12)c1cccc2ccccc12 | 26.7µM* | . | . | 79.4µM* | . | 79.4µM*
Cc1ccc(CNC(=O)c2c(C)oc3nc(C)nc(N4CCOCC4)c23)cc1 | . | 2.7%[59 µM] | . | 12.7% | 7.2%[57.1 µM] | -13.9%
CCOC(=O)c1cc(C(=O)Nc2sc3c(c2C#N)CCCC3)nn1C | 21.2µM* | 11.2µM* | 35.5µM* | -7.3% | 16.5% | -11.6%
O=C(Nc1ccc(F)cc1F)c1ccc(-n2cnnc2)cc1 | . | 7.8%[59 µM] | . | 27.6%[57 µM] | 3.6% | -6.5%
CN(C)c1ncc2nc(CCc3ccccc3)c(=O)n(Cc3cccs3)c2n1 | . | 8.6%[0.501 µM] | ? | . | . | .
COc1ccc(C2=NO[C@@H]3C(=O)N(c4c(C)cccc4C)C(=O)[C@H]23)cc1OC | -8.9% | 50.1µM* | 8.8% | 43.0% | 3.3% | -12.3%
CCOc1ccc(CN(C)C(=O)CNC(=O)c2ccc(Br)o2)cc1OC | 1.4% | ? | 11.9% | 44.5% | -1.9% | 3.2%
CCC(C)NCCOCCOc1ccc(Br)cc1 (stereo unspecified) | -8.1% | ? | ? | ? | 79.4µM* | 11.2µM*
CCc1ccc2[nH]c(=O)c(CN(Cc3ccccc3OC)Cc3nnnn3Cc3ccco3)cc2c1 | -7.9% | ? | -18.0% | -4.3% | -9.2% | -32.3%
Nc1[nH]n(-c2ccccc2)c(=O)c1N=Nc1ccc2ncsc2c1 | 26.7µM* | . | 50.1µM* | -29.1% | ? | -21.3%[11.4 µM]
CN(C)CCN1CCc2ccccc21 | -2.9% | ? | -9.5% | 4.2% | ? | -34.5%
CCN(CC(=O)Nc1c(F)cccc1F)C(=O)c1ccc(OC)c(S(=O)(=O)NC2CCCC2)c1 | -6.9% | . | . | . | . | .
CN1CCN(C(=O)c2ccc(S(=O)(=O)N(C)c3ccccc3)cc2)CC1 | 3.2% | . | . | . | . | .
COc1cc(/C=N/NC(=O)C(Cc2c[nH]c3ccccc23)NC(=O)OCC(C)C)cc([N+](=O)[O-])c1O (stereo unspecified) | -2.3% | ? | 2.4% | -29.8% | 50.1µM* | ?
CCOC(=O)c1[nH]c(C)c(CCC(=O)N2CCN(c3ccc(OC)cc3)CC2)c1C | . | -32.9%[59 µM] | . | 6.0%[57 µM] | -3.3% | -27.9%
O=C(Nc1ccc2c(c1)C(=O)NC2=O)c1ccc2ncsc2c1 | -3.2% | -39.6% | 13.0% | 27.6% | -13.4% | -18.9%
C=CCOc1ccc(C2/C(=C(/O)c3ccc4c(c3)CC(C)O4)C(=O)C(=O)N2CCCN2CCOCC2)cc1 (stereo unspecified) | -10.9% | 44.7µM* | -3.1% | 2.1% | -29.5% | ?
COc1ccc(NC(=O)CC(c2ccccc2)c2ccco2)cc1 (stereo unspecified) | -3.8% | ? | 44.7µM* | 15.2% | -35.3% | -7.0%
CCc1ccccc1N(CC(=O)N1CCN(c2ccc(F)cc2)CC1)S(C)(=O)=O | -1.9% | 79.4µM* | 14.6% | 19.6% | -10.2% | ?
CC(Oc1ccc2c(-c3ccccc3)cc(=O)oc2c1)C(=O)NC(Cc1c[nH]c2ccc(O)cc12)C(=O)O (stereo unspecified) | -19.0% | . | -1.3% | 11.0% | ? | ?
Cc1cccc(C(=O)Nc2cccc3c2CCCC3)c1 | 8.3% | . | 23.3% | 37.8% | -4.1% | -2.7%
Cc1ccc(C(NC(=O)N2CCCC2)C(Cl)Cl)cc1F (stereo unspecified) | -8.3% | 35.5µM* | -26.6% | 33.9% | -6.1% | -11.7%
SMILES | PLK1 PBD inh | G9a block | Sfp PPTase inh | HP1b binding inh | BAZ2B block | JMJD2A Tudor
CCOc1cccc(C2C(C(=O)c3ccco3)=C(O)C(=O)N2c2nnc(C)s2)c1 (stereo unspecified) | -13.3% | ? | . | 32.8% | ? | ?
COc1ccc(CCNC(=O)c2cc3cccc(OC)c3oc2=O)cc1OC | -3.2% | 1.8% | 7.7% | 17.6% | -3.5% | -18.0%
COc1ccc([C@@H]2[C@H]3C(=O)N(c4cccc(C(F)(F)F)c4)C(=O)[C@H]3ON2C)cc1 | -0.5% | 44.7µM* | -9.2% | 34.4% | 14.1% | -3.5%
COc1ccc(-n2ccnc(SCC(=O)NCc3ccccc3Cl)c2=O)cc1 | ? | -10.1% | 12.3% | 44.0% | -11.6% | 5.4%
Cc1cc(-c2nnc(SCC(=O)Nc3ccccc3C(F)(F)F)n2N)n[nH]1 | 5.97µM* | -4.7% | 10.9% | 21.6% | -11.7% | ?
CCCN1CCc2nc(N3CCN(c4ncccn4)CC3)ncc2C1 | . | 31.6µM* | . | 26.1% | 50.1µM* | 89.1µM*
C#CCOCCOCCOCCNc1nc(N2CCOCC2)nc(N2CCN(C(=O)[C@H](CC(N)=O)n3cc(C(N)[C@@H](C)CC)nn3)CC2)n1 (stereo partly specified) | -13.9% | . | . | 25.1% | . | -30.9%
CCOC(=O)c1oc2ccc(/C=N/O)c(Cl)c2c1C | 0.9% | -8.0% | 17.8% | 22.5% | ? | 5.7%
O=C1NC(=Nc2ccc(F)cc2)CS1 | ? | 31.6µM* | 56.2µM* | -13.7% | -10.9% | -21.2%
CCC(C(=O)NCCCN(CC)CC)n1ncn2c(cc3occc32)c1=O (stereo unspecified) | . | ? | . | 3.2% | 4.2% | -12.0%
COc1cc(C2c3c(n[nH]c3C)C(=O)N2c2ccc(C)cc2)ccc1O (stereo unspecified) | ? | 50.1µM* | 10.0% | 45.6% | -6.0% | 34.9%
Cc1ccc(C(=O)C2CCN(CC(=O)Nc3ccc(N(C)C)cc3)CC2)cc1 | -8.3% | 39.8µM* | 3.3% | -46.7% | -78.8% | 44.7µM*
O=C(O)c1cc(S(=O)(=O)O)cc(Nc2c3ccccc3nc3ccccc23)c1O | -7.8% | 17.8µM* | ? | ? | ? | ?
COc1cc(NC(=O)N2c3ccccc3Sc3ccccc32)cc(OC)c1 | . | -6.2%[59 µM] | . | 19.1% | 0.7% | -14.5%
COc1ccccc1C(c1nnnn1CCc1ccccc1)N1CCCCCC1 (stereo unspecified) | -5.4% | -4.9%[12.7 µM] | 0.0% | 35.6% | 9.7% | -4.7%
C/C(=N\NS(=O)(=O)c1ccc(Br)cc1)c1ccncc1 | 5.32µM* | 0.3% | 0.3% | 22.3% | -1.6% | -11.0%
CS(=O)(=O)N1CCC2(CCCN(C(=O)Nc3ccccc3)C2)CC1 | . | -2.5%[12.7 µM] | 4.3% | . | . | .
CSc1nnc(NC(=O)c2ccc(S(=O)(=O)N(C)C)cc2)s1 | -18.5% | 22.4µM* | -21.5% | 27.4% | -5.4% | -2.5%
